Common to all, as to settings: Compound concentration 20.0 uM, Protein concentration 2.0 uM, Result type QC Liability
The target of experiment [1] is Tyrosine-protein kinase ABL1 (Homo sapiens) (UniProt P00519).
Experiment [2] concerns the target Cyclin-dependent kinase 2 (Homo sapiens) (UniProt P24941).
The target in experiment [3] is Casein kinase I isoform delta (Homo sapiens) (UniProt P48730).
Experiment [4] has as its target Glycogen synthase kinase-3 beta (Homo sapiens) (UniProt P49841).
Experiment [5] deals with Mitogen-activated protein kinase 1 (Homo sapiens) (UniProt P28482).
The target of experiment [6] is T1, Aurora kinase A (Homo sapiens) (UniProt O14965).
T1 sequence (whole entry): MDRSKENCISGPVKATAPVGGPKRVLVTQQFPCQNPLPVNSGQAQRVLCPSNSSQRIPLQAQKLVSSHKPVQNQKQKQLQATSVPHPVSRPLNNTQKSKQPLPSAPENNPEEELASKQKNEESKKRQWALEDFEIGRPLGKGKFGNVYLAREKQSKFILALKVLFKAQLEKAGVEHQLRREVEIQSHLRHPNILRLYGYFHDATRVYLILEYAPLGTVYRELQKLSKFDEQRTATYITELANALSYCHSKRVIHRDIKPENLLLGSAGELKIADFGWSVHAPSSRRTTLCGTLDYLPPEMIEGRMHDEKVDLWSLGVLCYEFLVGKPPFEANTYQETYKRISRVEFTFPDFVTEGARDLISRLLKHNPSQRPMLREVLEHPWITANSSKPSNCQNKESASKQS

Mitogen-activated protein kinase 1 (Homo sapiens), sequence (P28482 whole entry): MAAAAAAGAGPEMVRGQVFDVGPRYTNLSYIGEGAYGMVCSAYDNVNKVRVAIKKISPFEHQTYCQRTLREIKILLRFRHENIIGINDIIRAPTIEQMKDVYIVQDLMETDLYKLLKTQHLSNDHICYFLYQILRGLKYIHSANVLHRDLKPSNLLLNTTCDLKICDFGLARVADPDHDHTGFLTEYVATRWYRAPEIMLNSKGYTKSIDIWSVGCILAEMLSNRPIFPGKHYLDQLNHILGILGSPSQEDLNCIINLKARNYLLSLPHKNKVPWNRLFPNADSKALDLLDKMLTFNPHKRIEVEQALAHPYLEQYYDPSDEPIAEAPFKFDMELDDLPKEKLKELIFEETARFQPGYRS
Tyrosine-protein kinase ABL1 (Homo sapiens), sequence (P00519 whole entry): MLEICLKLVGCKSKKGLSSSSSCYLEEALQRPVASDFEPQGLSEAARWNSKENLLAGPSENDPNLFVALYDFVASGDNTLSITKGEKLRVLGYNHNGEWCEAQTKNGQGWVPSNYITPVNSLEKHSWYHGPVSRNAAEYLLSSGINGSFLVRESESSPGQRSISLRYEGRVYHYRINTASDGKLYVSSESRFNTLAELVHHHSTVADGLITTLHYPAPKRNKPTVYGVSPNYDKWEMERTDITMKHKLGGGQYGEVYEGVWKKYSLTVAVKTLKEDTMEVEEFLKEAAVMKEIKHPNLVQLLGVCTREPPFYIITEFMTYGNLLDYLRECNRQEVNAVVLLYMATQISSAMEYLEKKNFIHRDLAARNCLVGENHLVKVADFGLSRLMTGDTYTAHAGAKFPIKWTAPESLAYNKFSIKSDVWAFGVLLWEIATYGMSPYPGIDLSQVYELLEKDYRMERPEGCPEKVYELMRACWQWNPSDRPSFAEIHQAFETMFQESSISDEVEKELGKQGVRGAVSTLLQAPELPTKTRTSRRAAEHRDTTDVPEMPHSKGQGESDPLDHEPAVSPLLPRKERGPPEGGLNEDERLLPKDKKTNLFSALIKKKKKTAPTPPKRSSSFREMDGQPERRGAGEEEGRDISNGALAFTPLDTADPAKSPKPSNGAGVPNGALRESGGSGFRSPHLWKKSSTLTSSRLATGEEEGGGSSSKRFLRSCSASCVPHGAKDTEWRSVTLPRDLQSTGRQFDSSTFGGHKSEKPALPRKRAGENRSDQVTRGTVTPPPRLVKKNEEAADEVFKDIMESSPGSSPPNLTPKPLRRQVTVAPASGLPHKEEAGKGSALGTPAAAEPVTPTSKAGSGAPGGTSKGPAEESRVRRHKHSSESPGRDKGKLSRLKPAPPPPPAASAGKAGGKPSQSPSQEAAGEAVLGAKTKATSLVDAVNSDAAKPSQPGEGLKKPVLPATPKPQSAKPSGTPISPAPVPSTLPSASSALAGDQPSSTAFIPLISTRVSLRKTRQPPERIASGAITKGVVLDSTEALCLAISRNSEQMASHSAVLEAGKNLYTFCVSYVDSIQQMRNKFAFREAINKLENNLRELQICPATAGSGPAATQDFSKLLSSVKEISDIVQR
Casein kinase I isoform delta (Homo sapiens), sequence (P48730 whole entry, looked up, canonical isoform): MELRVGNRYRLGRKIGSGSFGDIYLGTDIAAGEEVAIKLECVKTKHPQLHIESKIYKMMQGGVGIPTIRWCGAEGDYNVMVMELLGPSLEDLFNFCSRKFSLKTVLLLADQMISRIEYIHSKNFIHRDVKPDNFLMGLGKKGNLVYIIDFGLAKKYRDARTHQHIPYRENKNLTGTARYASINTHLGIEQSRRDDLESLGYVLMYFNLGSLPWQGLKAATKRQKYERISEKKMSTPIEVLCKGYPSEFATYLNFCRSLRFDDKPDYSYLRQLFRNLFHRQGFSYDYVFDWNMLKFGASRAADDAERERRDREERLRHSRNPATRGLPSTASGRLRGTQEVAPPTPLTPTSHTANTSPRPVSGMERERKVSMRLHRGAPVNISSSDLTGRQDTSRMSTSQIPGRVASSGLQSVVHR
Glycogen synthase kinase-3 beta (Homo sapiens), sequence (P49841 whole entry, looked up): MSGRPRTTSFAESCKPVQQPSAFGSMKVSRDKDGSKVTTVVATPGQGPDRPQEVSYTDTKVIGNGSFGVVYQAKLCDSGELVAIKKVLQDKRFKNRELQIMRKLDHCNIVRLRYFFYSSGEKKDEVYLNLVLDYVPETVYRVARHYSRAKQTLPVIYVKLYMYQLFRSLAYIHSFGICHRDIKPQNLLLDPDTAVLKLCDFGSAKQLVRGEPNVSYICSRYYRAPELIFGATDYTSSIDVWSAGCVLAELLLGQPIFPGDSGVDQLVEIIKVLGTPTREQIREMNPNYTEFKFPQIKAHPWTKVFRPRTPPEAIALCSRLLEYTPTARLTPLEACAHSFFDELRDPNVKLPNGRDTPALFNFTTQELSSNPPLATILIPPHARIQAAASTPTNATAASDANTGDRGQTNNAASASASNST

What is called ΔTm is the change in melting temperature against a reference sample. Consider `COc1cc2nc(C)nc(NC3(c4ccccc4)CC3)c2cc1OC`, for which the ΔTm in experiment [1] is 0.57 °C; in experiment [2], 0.41 °C; in experiment [3], 0.15 °C; in experiment [4], -0.3 °C; in experiment [5] it was 0.33 °C; in experiment [6], 0.65 °C.

`CC1CCN(c2ccnc(NCc3cn(C)cn3)n2)CC1`: the ΔTm was -1.33 °C in experiment [1]; 0.15 °C in experiment [2]; 0.29 °C in experiment [3]; -0.33 °C in experiment [4]; 0.75 °C in experiment [5]; -0.52 °C in experiment [6].

In the case of `O=C(Nc1ccc(N2CCC(C(=O)N3CCOCC3)CC2)cc1)c1cnc(Oc2ccccc2)nc1`, the ΔTm is 0.2 °C in experiment [1]; 0.87 °C in experiment [2]; 0.06 °C in experiment [3]; -0.13 °C in experiment [4]; 0.13 °C in experiment [5]; -0.24 °C in experiment [6].

As for `Cc1c(CCC(=O)O)cccc1NC(=O)[C@@H](c1ccc(-c2cncc(Cl)c2)c(F)c1)C1CCCC1`, the ΔTm in experiment [1] was 1.34 °C; in experiment [2], -0.35 °C; in experiment [3] it was -0.06 °C; in experiment [4], 0.61 °C; in experiment [5], -0.61 °C; in experiment [6], 4.78 °C.

Regarding `COc1ccc(CC[C@@H](OC(=O)[C@H]2CCCCN2C(=O)[C@@H](c2cc(OC)c(OC)c(OC)c2)C2CCCCC2)c2cccc(OCCN3CCOCC3)c2)cc1OC`, the ΔTm in experiment [1] was -1.34 °C; in experiment [2] it was -4.12 °C; in experiment [3] it was -1.85 °C; in experiment [4] it was -1.12 °C; in experiment [5], -0.42 °C; in experiment [6], -1.27 °C.

In the case of `CCCS(=O)(=O)N[C@H]1C[C@@H](N(C)c2ncnc3[nH]ccc23)C1`, the thermal shift (ΔTm) in experiment [1] came out at 1.02 °C; in experiment [2], 0.96 °C; in experiment [3] it was 0.73 °C; in experiment [4], 1.39 °C; in experiment [5], 0.29 °C; in experiment [6], 3.25 °C.

As to `Cn1cc(-c2ccc(N(C(=O)NCc3ccccc3)[C@H]3CC[C@H](Nc4ccc(C#N)cn4)CC3)cc2)ccc1=O`, the ΔTm was 0.13 °C in experiment [1]; 0.7 °C in experiment [2]; 0.29 °C in experiment [3]; 0.01 °C in experiment [4]; -0.4 °C in experiment [5]; -0.15 °C in experiment [6].

As to `CC1CCN(C(=O)[C@@H](CCn2cccc2C#N)NS(=O)(=O)c2cccc3[nH]ccc23)CC1`, the ΔTm in experiment [1] is 0.25 °C; in experiment [2], 0.59 °C; in experiment [3], 0.33 °C; in experiment [4], -0.44 °C; in experiment [5] it was -8.81 °C; in experiment [6] it was 0.05 °C.

As to `CC(C)C[C@H](NC(=O)[C@@H](O)[C@H](N)Cc1ccccc1)C(=O)O`, the ΔTm in experiment [1] is -0.05 °C; in experiment [2], 1.32 °C; in experiment [3] it was 0.13 °C; in experiment [4] it was 0.33 °C; in experiment [5] it was 0.15 °C; in experiment [6], -0.07 °C.

Consider `FC(F)c1cncc(-c2ccc3ncc4nnc(C5=CCCOCC5)n4c3c2)c1`, for which the ΔTm was 0.89 °C in experiment [1]; 0.55 °C in experiment [2]; 0.33 °C in experiment [3]; 2.58 °C in experiment [4]; 0.41 °C in experiment [5]; 1.62 °C in experiment [6].

For `Cc1ncsc1-c1ccc(CNC(=O)[C@@H]2C[C@H](O)CN2C(=O)[C@@H](NC(=O)C2(F)CC2)C(C)(C)C)c(OCCOc2ccc(CN3CCN(c4cc(-c5ccccc5O)nnc4N)CC3)cc2)c1` (relative stereo), the ΔTm in experiment [1] was determined as 0.51 °C; in experiment [2], 2.76 °C; in experiment [3] it was 6.03 °C; in experiment [4] it was 0.29 °C; in experiment [5] it was 0.5 °C; in experiment [6], 3.42 °C.

Turning to `CC1(C)CCN(C(=O)C2CN(c3c4c(nc5ccnn35)CCNCC4)C2)C1`, the ΔTm in experiment [1] was -0.37 °C; in experiment [2] it was 0.71 °C; in experiment [3], 0.26 °C; in experiment [4], -0.71 °C; in experiment [5], 0.08 °C; in experiment [6], -0.02 °C.

`c1ccc(C(OC2CCN(CCCc3nnn[nH]3)CC2)c2ccccc2)cc1`: the ΔTm was 0.21 °C in experiment [1]; 0.54 °C in experiment [2]; -0.14 °C in experiment [3]; 0.65 °C in experiment [4]; -0.05 °C in experiment [5]; -0.34 °C in experiment [6].

Consider `O=C1CN(c2ccccc2F)C(NCCN2CCOCC2)=C1c1nc2cc(Br)ccc2c(=O)[nH]1`, for which the thermal shift (ΔTm) in experiment [1] was determined as 0.38 °C; in experiment [2] it was 0.68 °C; in experiment [3], 0.32 °C; in experiment [4] it was 0.31 °C; in experiment [5], 0.23 °C; in experiment [6], 0.17 °C.

Take `COc1cc2nc(-c3cc(F)ccc3O)nc(N[C@@H]3CNC[C@H]3C(C)(C)O)c2cc1OC`: the ΔTm in experiment [1] turned out to be 2.31 °C; in experiment [2], 3.24 °C; in experiment [3], 4.64 °C; in experiment [4], 3.22 °C; in experiment [5], 3 °C; in experiment [6], 3.06 °C.

For `N=C(N)NCCC[C@H](NC(=O)CC1(CC(=O)N2CCN(C3c4ccccc4NC(=O)c4ccccc43)CC2)CCCC1)C(=O)NCCn1c(=O)n(-c2ccccc2)n(-c2ccccc2)c1=O` (some centres undefined), the ΔTm was -2.29 °C in experiment [1]; -1.3 °C in experiment [2]; -0.34 °C in experiment [3]; -1.99 °C in experiment [4]; -0.45 °C in experiment [5]; -0.47 °C in experiment [6].

Consider `Cc1nn(C)c(COc2ccc(N3CCN(S(=O)(=O)N(C)C)CC3)cc2)c1-c1cccc2c(CCCOc3cccc4ccccc34)c(C(=O)O)n(CCN3CCOCC3)c12`, for which the thermal shift (ΔTm) is 0.04 °C in experiment [1]; 0.39 °C in experiment [2]; -0.73 °C in experiment [3]; 0 °C in experiment [4]; -0.31 °C in experiment [5]; 0.6 °C in experiment [6].

With `NC1(c2ccc(-c3nc4c(O)ccnn4c3-c3ccccc3)cc2)CCC1`, the ΔTm in experiment [1] was 0.22 °C; in experiment [2], -0.34 °C; in experiment [3] it was 0.07 °C; in experiment [4], -0.72 °C; in experiment [5] it was 0.46 °C; in experiment [6], 0.43 °C.

Take `C[C@@H]1Cc2c([nH]c3ccccc23)[C@@H](c2c(F)cc(/C=C/C(=O)O)cc2F)N1CC(C)(C)F`: the ΔTm is -0.24 °C in experiment [1]; -0.07 °C in experiment [2]; 0.64 °C in experiment [3]; 0 °C in experiment [4]; 0.55 °C in experiment [5]; -0.16 °C in experiment [6].

Regarding `Nc1ncnc2c1c(I)cn2[C@@H]1O[C@H](CO)[C@@H](O)[C@H]1O`, the ΔTm came out at 2.09 °C in experiment [1]; 6.73 °C in experiment [2]; 5.26 °C in experiment [3]; 2.65 °C in experiment [4]; 1.65 °C in experiment [5]; 2.13 °C in experiment [6].

For the molecule `COc1ccc2c(O[C@@H]3C[C@H]4C(=O)N[C@]5(C(=O)O)CC5/C=C\CCCCC[C@H](NC(=O)OC5CCCC5)C(=O)N4C3)cc(-c3csc(NC(=O)C(C)C)n3)nc2c1C` (some centres undefined), the shift in melting temperature (ΔTm) in experiment [1] was 0.27 °C [middle of 4 runs]; in experiment [2] it was 0.77 °C [middle of 4 runs]; in experiment [3] it was 0.4 °C [middle of 4 runs]; in experiment [4], -0.22 °C [middle of 4 runs]; in experiment [5], 0.48 °C [middle of 4 runs]; in experiment [6], 0.2 °C [middle of 4 runs].

For the molecule `Cc1ccccc1Oc1cc(-n2c(=O)cc(C(F)(F)F)[nH]c2=O)c2ccccc2c1Cl`, the ΔTm in experiment [1] is -0.09 °C; in experiment [2] it was 0.61 °C; in experiment [3] it was 0.85 °C; in experiment [4] it was -1.52 °C; in experiment [5], -0.82 °C; in experiment [6] it was -1.95 °C.

Take `COc1cccc(CNc2ccc(S(=O)(=O)Nc3nc4ccccc4s3)cc2)c1O`: the ΔTm in experiment [1] was 0.16 °C; in experiment [2], 0.93 °C; in experiment [3] it was 0.86 °C; in experiment [4] it was 0.88 °C; in experiment [5] it was -0.57 °C; in experiment [6], 1.13 °C.

Regarding `COc1cc(-c2cn(C)c(=O)c3cnccc23)c(OC)cc1CN(C)C`, the ΔTm in experiment [1] was 0.49 °C; in experiment [2] it was 0.53 °C; in experiment [3], 0.06 °C; in experiment [4] it was 0.1 °C; in experiment [5], -0.12 °C; in experiment [6] it was -0.18 °C.

(Values after ChEMBL document CHEMBL5308504, “Tm Shift (DSF) assay results for EUbOPEN Chemogenomics Library” (2023).)
